JMJD2A Tudor: qHTS Assay for Inhibitors of JMJD2A-Tudor Domain; Potency, µM (doses to about 114 µM), most hits filed as inhibitors; Lysine-specific demethylase 4A (Homo sapiens), O75164; AlphaScreen JMJD2A-Tudor / H3K4me3 peptide binding; 4.4% of 390,000 active; note: nearly all actives have a fitted effect of over 50% in size
12-LOX inh: Primary qHTS assay for inhibitors of human arachidonate 12S-lipoxygenase (ALOX12): Round 2; Polyunsaturated fatty acid lipoxygenase ALOX12 (Homo sapiens), P18054; purified 12hLO, xylenol orange hydroperoxide absorbance; Potency, µM (titrated, usually from 108 µM), most hits filed as inhibitors; 1.1% of 580,000 active; AID 1671190, 2021
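Purified human 12hLO at 150 nM in 25 mM Hepes, 0.01% Triton X-100, pH 7.0, preincubated 15 min at room temperature with compound. Reaction started with 40 uM arachidonic acid, 30 min at room temperature. Hydroperoxide measured by Fe-xylenol orange, 573/405 nm absorbance ratio.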
BAZ2B block: qHTS Assay for Inhibitors of BAZ2B; Bromodomain adjacent to zinc finger domain protein 2B (Homo sapiens), Q9UIF8; AlphaScreen BAZ2B-H3K14Ac peptide displacement; Potency, µM (doses to about 114 µM), hits mostly inhibitors; 4.4% of 360,000 active; AID 504333, 2011; note: nearly all actives have a fitted effect of over 60% in size
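AlphaScreen luminescence quantifies BAZ2B engagement of H3K14Ac peptide; the protein and biotinylated peptide are both at 50 nM final, buffer PBS pH 7.4 with 0.01% Tween-20, all steps at room temperature.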
PLK1 PBD inh: qHTS for Inhibitors of PLK1-PDB (polo-like kinase 1 - polo-box domain): Primary Screen; Plk1 PBD binding of FITC phosphopeptide, fluorescence polarization; Potency, µM, hits mostly inhibitors; 2.8% of 360,000 active; note: series mostly up to about 57 µM; nearly all actives have a fitted effect of over 65% in size
HP1b binding inh: HTS for Inhibitors of HP1-beta Chromodomain Interactions with Methylated Histone Tails | Chromobox protein homolog 1 (Homo sapiens), P83916 | AlphaScreen HP1-beta / biotin-H3K9me3 peptide binding | Potency, µM (series often up to 114 µM), hits mostly inhibitors | 0.56% of 390,000 active; note: nearly all actives have a fitted effect of over 70% in size
Target sequence (P83916 whole entry, looked up): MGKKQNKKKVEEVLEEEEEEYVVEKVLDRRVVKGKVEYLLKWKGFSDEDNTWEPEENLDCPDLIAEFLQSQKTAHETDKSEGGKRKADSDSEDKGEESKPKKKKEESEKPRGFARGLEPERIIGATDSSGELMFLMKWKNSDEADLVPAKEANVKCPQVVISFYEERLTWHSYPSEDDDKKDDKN
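HP1-beta protein (50 nM final) preincubated 30 min at room temperature with biotinylated H3(1-18)K9me3 peptide (50 nM) in PBS pH 7.4, 0.01% Tween-20, then compound added for 30 min. AlphaScreen streptavidin donor/nickel chelate acceptor beads (10 ug/mL final), 30 min dark, luminescence read.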
G9a block: qHTS Assay for Inhibitors of Histone Lysine Methyltransferase G9a | Histone-lysine N-methyltransferase EHMT2 (Homo sapiens), Q96KQ7 | G9a H3K9 monomethylation, AlphaScreen, 2 h | Potency, µM (highest dose often 102 µM), actives largely listed as inhibitors | 8.8% of 350,000 active; note: nearly all actives have a fitted effect of over 75% in size
Target sequence (Q96KQ7 913-1193 limits assumed): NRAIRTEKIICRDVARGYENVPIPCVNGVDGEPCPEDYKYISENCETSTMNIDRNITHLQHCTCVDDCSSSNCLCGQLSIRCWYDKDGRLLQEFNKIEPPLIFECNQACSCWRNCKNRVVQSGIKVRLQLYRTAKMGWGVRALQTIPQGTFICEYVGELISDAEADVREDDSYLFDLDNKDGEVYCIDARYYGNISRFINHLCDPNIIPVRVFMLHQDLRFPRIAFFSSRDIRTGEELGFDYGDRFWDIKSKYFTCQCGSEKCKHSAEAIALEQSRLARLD
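Methyltransferase reactions run at room temperature for 2 h (20 nM enzyme, 500 nM biotin-H3K9 peptide, 20 uM SAM) after a 15 min compound preincubation; product detected by AlphaScreen beads and anti-H3K9me1 antibody.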
Of the large screens only hits and unclear results are named; the others gave an inactive call. An excerpt weighted towards active compounds, which were near 9% of everything screened. Calls come from the whole dose curve; as a rule, active = well fitted curve in the direction sought with a large enough effect; inconclusive = small, poorly fitted or top-dose-only effect, or another doubt; inactive = no such curve, though single readings can be large; an effect the other way counts as inactive or inconclusive.

COc1cccc(CNCc2ccc(OC)c3ccccc23)c1OC	JMJD2A Tudor 3.2µM, 12-LOX inh inconclusive, BAZ2B block 20µM, HP1b binding inh 40µM
Cc1[nH]n(-c2ncc(-c3ccccc3)s2)c(=O)c1C(c1ccc(Br)cc1)C(C#N)C#N (stereo not drawn)	JMJD2A Tudor 50µM, 12-LOX inh 25µM, BAZ2B block 35µM, PLK1 PBD inh 2.7µM, HP1b binding inh 40µM, G9a block inconclusive
CCc1cc(C(=O)Cc2cnn(-c3ccccc3)c2)c(O)cc1O	12-LOX inh inconclusive
CCOc1ccc(NCc2nc3ccccc3n2CCOc2ccccc2)cc1	JMJD2A Tudor 17.8µM, BAZ2B block 11.2µM, G9a block 31.6µM
CCCCCCCCC1=NCCc2c1[nH]c1ccccc21	JMJD2A Tudor 22µM, BAZ2B block inconclusive, PLK1 PBD inh 24µM, G9a block 45µM
CC(=O)Nc1ccc(C2=NNC(=NCC3CCCO3)SC2)cc1 (stereo not drawn)	G9a block 14µM
N#Cc1ccc(OCC(=O)Nc2cc(S(=O)(=O)N3CCOCC3)ccc2N2CCOCC2)cc1	G9a block 70.8µM
CC(C)(C)c1cc[n+](C2=C([O-])c3ccccc3C(=O)/C2=N\S(=O)(=O)c2cccs2)cc1	none (no result: G9a block)
COc1cc(/C=C2/SC(=S)N(C)C2=O)ccc1OC(=O)c1ccco1	BAZ2B block inconclusive
COc1ccc(C(=O)Nc2c(O)ccc3ccccc23)cc1	JMJD2A Tudor 79µM, 12-LOX inh inconclusive, PLK1 PBD inh inconclusive, HP1b binding inh inconclusive (no result: BAZ2B block, G9a block)
Cc1ccc(S(=O)(=O)N2CCC(C(=O)C3C(=O)CC(C)(C)CC3=O)CC2)cc1	none
COc1ccc(NC(=O)c2ccc(-c3ccccc3C(F)(F)F)o2)cc1	G9a block 71µM
CC1CCCCC1NC(=O)C1CCC(CNS(=O)(=O)c2ccccc2)CC1 (stereo not drawn)	none
O=C(Cc1nn[nH]n1)c1ccccc1O	JMJD2A Tudor 45µM
Cc1ccc(S(=O)(=O)c2cc3c(=O)n4cccc(C)c4nc3n(CC3CCCO3)c2=N)cc1 (stereo not drawn)	none (no result: JMJD2A Tudor, 12-LOX inh, PLK1 PBD inh, HP1b binding inh)
CSC1=N/C(=C\c2ccc(I)o2)C(=O)S1	12-LOX inh 5.62µM (no result: JMJD2A Tudor, BAZ2B block, PLK1 PBD inh, HP1b binding inh, G9a block)
Cc1cc(C)c(S(=O)(=O)/N=C2\C=C(Nc3ccc(C(=O)O)cc3)C(=O)c3ccccc32)c(C)c1	JMJD2A Tudor 32µM, BAZ2B block 8.9µM, PLK1 PBD inh inconclusive, HP1b binding inh inconclusive, G9a block 10µM
COc1cc(/C=C/CN2CCC(CO)(CC3CCCCO3)CC2)ccc1O (stereo not drawn)	G9a block 56µM
CN(C)c1ccc(/C=C/c2ccc3ccccc3n2)cc1	JMJD2A Tudor inconclusive, BAZ2B block 50µM, G9a block 45µM (no result: 12-LOX inh)
Cc1cc(C)n(-c2nnc(C)n2/N=C/c2ccccc2O)n1	JMJD2A Tudor 7.94µM
COc1ccc(CCNc2ccc(S(=O)(=O)N3CCCC3)cc2[N+](=O)[O-])cc1	JMJD2A Tudor inconclusive, BAZ2B block inconclusive, HP1b binding inh inconclusive, G9a block inconclusive
CCOC(=O)C1(CCOc2ccccc2)CCN(Cc2cc(OC)ccc2OC)CC1	G9a block inconclusive
COc1ccc(CCNC(=O)c2cc(S(=O)(=O)N3CCc4ccccc43)ccc2F)cc1OC	none (no result: JMJD2A Tudor, BAZ2B block, HP1b binding inh, G9a block)
O=C1NC[C@H](CCCCN2CCN(Cc3ccccc3)C(=O)C2=O)N(CCc2ccc(O)cc2)C1=O	none (no result: JMJD2A Tudor, BAZ2B block, HP1b binding inh, G9a block)
N#CCCN(C(=O)c1ccco1)c1ccccc1	none
COc1ccccc1NC(=O)c1cc2c(C)nn(-c3ccccc3)c2s1	none (no result: PLK1 PBD inh)
O=C(N=Nc1c(O)[nH]c2ccc(Br)cc12)c1ccco1	none (no result: JMJD2A Tudor, BAZ2B block, HP1b binding inh, G9a block)
Fc1cccc(NCc2ccoc2)c1	12-LOX inh inconclusive, G9a block 40µM
COC(=O)Nc1ccc(S(=O)(=O)N2CCC(C(=O)N3CCC(C)CC3)CC2)cc1	JMJD2A Tudor 11µM, PLK1 PBD inh 9.5µM
O=c1[nH]nc(-c2ccc(F)cc2)cc1-c1ccccc1	none
Cc1ccc(S(=O)(=O)Nc2nc3n(n2)C(c2ccc(Cl)cc2)C=C(c2ccccc2)N3)cc1 (stereo not drawn)	12-LOX inh inconclusive (no result: PLK1 PBD inh)
Cc1cc2oc(=O)cc(CN3CCCCC3)c2cc1Cl	12-LOX inh inconclusive (no result: JMJD2A Tudor, BAZ2B block, HP1b binding inh, G9a block)
COc1cc(OC)nc(NC(C)=O)n1	none (no result: G9a block)
C=CCn1c(SCC(=O)Nc2ccc(OC)cc2)nnc1-c1cnccn1	none
CC(=O)N1N=C2c3ccccc3CCC2C1c1cccs1 (stereo not drawn)	none (no result: G9a block)
COC(=O)c1ccc(C(=O)OC)c(-n2c(=O)c3ccccc3c3ccccc3c2=O)c1	BAZ2B block inconclusive, PLK1 PBD inh inconclusive, G9a block 28µM
CC1=CC(c2ccccc2)n2nc(NS(=O)(=O)c3ccc(C)cc3)nc2N1 (stereo not drawn)	BAZ2B block inconclusive, G9a block 18µM
O=C(NC1CCCC1)C(c1ccccc1)n1c(CSCCOc2ccccc2)nc2ccccc21 (stereo not drawn)	none (no result: JMJD2A Tudor, BAZ2B block, HP1b binding inh, G9a block)
COc1ccccc1N1CCN(C(=O)C[C@@H]2O[C@H](CNC(=O)c3ccccc3)[C@@H](O)[C@H]2O)CC1	none (no result: JMJD2A Tudor, BAZ2B block, PLK1 PBD inh, HP1b binding inh, G9a block)
C1=C(c2cc(-c3cccc4cn[nH]c34)cn3cncc23)CCOC1	none (no result: JMJD2A Tudor, BAZ2B block, PLK1 PBD inh, HP1b binding inh, G9a block)
CCOC(=O)C1=C(CSc2nc(-c3ccccc3)ccc2C#N)OC(N)=C(C#N)C1c1ccccc1 (stereo not drawn)	G9a block inconclusive
COc1ccc(-c2csc(N3CCN(C(=O)c4ccco4)CC3)n2)cc1	JMJD2A Tudor inconclusive, BAZ2B block inconclusive, HP1b binding inh inconclusive, G9a block 45µM
O=[N+]([O-])c1ccc(CN2CCN(c3ccc([N+](=O)[O-])cc3)CC2)cc1	JMJD2A Tudor 3.2µM, 12-LOX inh 3.5µM, BAZ2B block 25µM, HP1b binding inh 50µM, G9a block 13µM
CCOc1cccc(CN2CCCC(N3CCN(c4cccc(Cl)c4)CC3)C2)c1O (stereo not drawn)	JMJD2A Tudor inconclusive, BAZ2B block inconclusive, G9a block inconclusive
CC(Oc1ccc(Cl)cc1Cl)C(=O)NCCCn1ccnc1 (stereo not drawn)	PLK1 PBD inh 24µM
S=c1[nH]nc(-c2ccc(Br)cc2)n1-c1ccc(Br)cc1	12-LOX inh inconclusive, G9a block 8.9µM

From PubChem
